{
  "source": "PubChem BioAssay (NCI)",
  "note": "About 83,000 compounds went through this panel and 20% of them were active in at least one assay; those are over-represented in the sample as a whole.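 Interpretation: 100, growth as untreated; towards 0, rising growth inhibition; 0, no net growth; 0 to -100, cell death. Compounds scoring below 10 were considered active.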 Calls of active or inactive are those of the source.",
  "data": [
    {"system": "SW-620 colon", "assay": "NCI-60 one-dose screen, 48 h (100 = growth as untreated, 0 = no growth, -100 = all killed)", "conditions": "10 µM unless noted", "method": "Growth inhibition of the SW-620 human tumor cell line is measured as a screen for anti-cancer activity. Cells are grown in 96 well plates and exposed to the test compound for 48 hours. Compounds are tested at a single concentration, which is 10^-5 M for most compounds. The reported endpoint is percent growth (GI% or GIPRCNT), where numbers from 0 - 100% represent growth inhibition, and numbers from -100% - 0 represent cell death. For example, a value of 40 represents 60% growth inhibition. A value of 0 means no net growth occurred over the course of the experiment. A value of -40 indicates 40% of cells at the beginning of the experiment died by the end of the experiment. A value of -100 means all cells are dead at the end of the experiment.\nNCI-60 Human Tumor Cell Lines Screen was performed using the standard one-dose NCI protocol, which is described in more detail at https://dtp.cancer.gov/discovery_development/nci-60/default.htm.\nCompounds with GIPRCNT values below 10 were considered active. Activity score was based on GIPRCNT using the following formula: […]\nScore is 0 for GIPRCNT values of 100 or above, 50 for GIPRCNT values of 0, and 100 for GIPRCNT values of -100.", "values": [
      {"compound": "COc1ccc(C2CC(c3ccccc3)=NN2C(=O)c2cc(OC)c(OC)c(OC)c2)cc1O", "note": "(stereo not given)", "growth": "32.1% (inactive)"},
      {"compound": "O=C1c2cccnc2C(=O)c2c1c(C(=O)OCCc1ccccn1)c1ccccn21", "growth": "2.3% (active)"},
      {"compound": "COC1C(O)CC(OC2CC(OC3CC(O[C@@H]4C(=O)c5c(cc6cc(OC7CC(OC8CC(O)C(O)C(C)O8)C(O)C(C)O7)c(C)c(O)c6c5O)CC4[C@H](OC)C(=O)C(C)=O)OC(C)C3O)OC(C)C2O)OC1C", "note": "(stereo not given in full)", "growth": "8.3% (active)"},
      {"compound": "C/C(Cc1ccc(Cl)cc1)=C(\\c1ccc(OCCN2CCCCCC2)cc1)c1ccc(OC(=O)c2ccccc2)cc1", "growth": "37.3% (inactive)"},
      {"compound": "O=c1cc(CP(=O)(O)O)c2cc(O)c(-c3ccccc3)cc2o1", "growth": "98.3% (inactive)"},
      {"compound": "CCOC(=O)C/C(=N\\Nc1cc(=O)[nH]c2ccc(OC)cc12)C(=O)OCC", "growth": "90.3% (inactive)"},
      {"compound": "COCCn1cc(-c2nc(-c3c[nH]c4ncccc34)cs2)c2ccccc21", "growth": "68.6% (inactive)"},
      {"compound": "Nc1ccc(Br)cc1C(F)(F)F", "growth": "111% (inactive)"},
      {"compound": "O=CCCCOCc1ccccc1", "growth": "100% (inactive)"},
      {"compound": "O=C(c1cccc(N2CCOCC2)n1)c1c[nH]c2ccccc12", "growth": "94.1% (inactive)"},
      {"compound": "Cc1cc(C(=O)CCCC(=O)c2cc(C)c(O)c(C)c2)cc(C)c1O", "growth": "98.9% (inactive)"},
      {"compound": "Cc1ccc(S(=O)(=O)OCC#CCOS(=O)(=O)c2ccc(C)cc2)cc1", "growth": "51.2% (inactive)"},
      {"compound": "CCOC(=O)c1[nH]cc2c1CCc1sc(Nc3ccccn3)nc1-2", "growth": "103% (inactive)"},
      {"compound": "Cc1nn(C)c2ncnc(N/N=C/c3cccc(O)c3O)c12", "growth": "26.7% (inactive)"},
      {"compound": "Cc1cc(N2CCN(CC(=O)Nc3ccc4c(ccn4Cc4ccccc4)c3)CC2)nc(N2CCOCC2)n1", "growth": "95% (inactive)"},
      {"compound": "O=[N+]([O-])c1c(O)c(Cl)cc(Cl)c1Cl", "growth": "115% (inactive)"},
      {"compound": "O=C1C(Cl)=C(Nc2ccccc2)C(=O)c2ccccc21", "growth": "-72% (active)"},
      {"compound": "CCOC(=O)c1nnn(Cc2cc(=O)oc3ccc(O)cc23)c1C", "growth": "98.2% (inactive)"},
      {"compound": "COc1ccc(/C=N/NC(=O)Cn2c(-c3ccc(S(C)(=O)=O)cc3)nc3ccccc32)cc1", "growth": "97.6% (inactive)"},
      {"compound": "COc1cc(O)c2c(=O)c3c(CC=C(C)C)cc(OC)c(O)c3oc2c1", "growth": "26.3% (inactive)"},
      {"compound": "O=c1cc(CNc2cc(F)cc(F)c2)c2ccc(I)cc2[nH]1", "growth": "19.1% (inactive)"},
      {"compound": "NS(=O)(=O)c1ccc(C(=O)N=Nc2c(O)[nH]c3ccc(Cl)cc23)cc1", "growth": "100% (inactive)"},
      {"compound": "COc1ccc(C/C(C)=C(\\c2ccc(Cl)cc2)c2ccc(OCCCN(C)C)cc2)cc1", "growth": "60.8% (inactive)"},
      {"compound": "C=C1C(=O)O[C@H]2[C@H]1CC/C(CNC(=O)Cc1c[nH]c3ccccc13)=C\\CC[C@@]1(C)O[C@@H]21", "growth": "-20.4% (active)"},
      {"compound": "COc1cc(/C=C/C(=O)N2CCN(C(=O)c3cc(OC)c(OC)c(OC)c3)CC2)ccc1OCCCOc1cc2c(cc1OC)C(=O)N1CCC[C@H]1C=N2", "growth": "4.48% (active)"},
      {"compound": "CCN1C(=O)N(c2ccccc2)C2NC(=S)N(/N=C/C=C/c3ccccc3OC)C21", "note": "(stereo not given)", "growth": "22.2% (inactive)"},
      {"compound": "COC(=O)c1c2c(c[n+]([O-])c1C)C(=O)C=C(NCc1ccccc1)C2=O", "growth": "-78.9% (active)"},
      {"compound": "N#Cc1c(-c2cccc(Cl)c2)cc(-c2cccnc2)[nH]c1=O", "growth": "71.1% (inactive)"},
      {"compound": "Nc1cccc(-c2ccc(COc3ccc(CC4SC(=O)NC4=O)cc3)cc2)c1", "note": "(stereo not given)", "growth": "34.2% (inactive)"},
      {"compound": "CCOC(=O)C#Cc1c(C(=O)OCC)nnn1[C@@H]1O[C@H](COC)[C@@H](OC)[C@H]1OC", "growth": "-38.7% (active)"},
      {"compound": "COc1cc(/C=C/c2cc(/C=C/c3ccc(O)c(OC)c3)n(C(=O)Nc3ccc(Cl)cc3)n2)ccc1O", "growth": "9.56% (active)"},
      {"compound": "C=C1C(=O)O[C@H]2[C@H]1CC/C(COC(=O)C(=O)c1c[nH]c3ccc(Cl)cc13)=C\\CC[C@@]1(C)O[C@@H]21", "growth": "-75.5% (active)"},
      {"compound": "C/C(=C(\\c1ccc(OCCN2CCCCCC2)cc1)c1ccc(OC(=O)c2ccccc2)cc1)c1ccc(Cl)cc1", "growth": "25.8% (inactive)"},
      {"compound": "CN(C)Cc1ccc(NC(=O)c2cncc(C#Cc3cnc(N)c4ncccc34)c2)cc1C(F)(F)F", "growth": "-78.7% (active)"},
      {"compound": "COc1cc(/C=C/C(=O)c2cc(OC)c(OC)c(OC)c2)ccc1Oc1nc2c(c(=O)n(C)c(=O)n2C)n1C", "growth": "-40% (active)"},
      {"compound": "CCN(CC)CCn1c2ccc(OC)cc2c2sc3cc(O)ccc3c(=O)c21", "growth": "13.3% (inactive)"},
      {"compound": "COc1ccc(Oc2ccc(/C=C/C(=O)c3ccc(OC)c(OC)c3)cc2)cc1", "growth": "83.9% (inactive)"},
      {"compound": "Brc1ccc(Nc2nc(Nc3cnc4ccccc4c3)c3[nH]cnc3n2)cc1", "growth": "91.9% (inactive)"},
      {"compound": "COc1ccc(Oc2ccc(/C=C/C(=O)c3cc4ccccc4oc3=O)cc2)cc1", "growth": "103% (inactive)"},
      {"compound": "Cc1c2ncccc2nc2[nH]c3ccc(OCCN(C)C)cc3c12", "growth": "17.3% (inactive)"}
    ]}
  ]
}
